# The full list was thinned out, with the strongest signals kept by preference.
# B1: GNAT (Pseudomonas aeruginosa), Q9HV14 (protein)
# chain: MQLSHRPAETGDLETVAGFPQDRDELFYCYPKAIWPFSVAQLAAAIAERRGSTVAVHDGQVLGFANFYQWQHGDFCALGNMMVAPAARGLGVARYLIGVMENLAREQYKARLMKISCFNANAAGLLLYTQLGYQPRAIAERHDPDGRRVALIQMDKPLEP
# What was measured:
# Test in all cases: glycan array binding signal (z-score within array); higher = stronger binding
# Details in all cases: glycan notation: IUPAC condensed, linker removed
# [1] = biological target: Fuc(a1-2)Gal(b1-3)[Fuc(a1-4)]GlcNAc(b1-2)Man(a1-3)[Fuc(a1-2)Gal(b1-3)[Fuc(a1-4)]GlcNAc(b1-2)Man(a1-6)]Man(b1-4)GlcNAc(b1-4)GlcNAc
# Method in brief: (§1)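 From the Consortium for Functional Glycomics database, 3228 arrays were curated, keeping only those whose protein sequence was available. Binding is given as a within-array Z-score averaged across arrays sharing a protein sequence and across linkers. Negative Z-scores can be read as non-binding.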
# [2] = biological target: Fuc(a1-2)Gal(b1-3)[Fuc(a1-4)]GlcNAc(b1-3)[Fuc(a1-3)[Gal(b1-4)]GlcNAc(b1-6)]Gal(b1-4)Glc
# Method in brief: as §1
# [3] = biological target: Fuc(a1-2)Gal(b1-4)[Fuc(a1-3)]GlcNAc(b1-3)Gal(b1-4)[Fuc(a1-3)]GlcNAc(b1-3)Gal(b1-4)[Fuc(a1-3)]GlcNAc
# Method in brief: as §1
# [4] = biological target: Fuc(a1-2)Gal(b1-4)[Fuc(a1-3)]GlcNAc(b1-3)GalNAc
# Method in brief: as §1
# [5] = biological target: Fuc(a1-2)Gal6S(b1-4)Glc
# Method in brief: as §1
# [6] = biological target: Fuc(a1-2)[Gal(a1-4)]Gal(b1-4)GlcNAc
# Method in brief: as §1
# [7] = biological target: Fuc(a1-2)[GalNAc(a1-3)]Gal(b1-3)GalNAc(a1-3)[Fuc(a1-2)]Gal(b1-4)GlcNAc
# Method in brief: as §1
# [8] = biological target: Fuc(a1-2)[GalNAc(a1-3)]Gal(b1-3)GlcNAc(b1-3)GalNAc
# Method in brief: as §1
# [9] = biological target: Fuc(a1-2)[GalNAc(a1-3)]Gal(b1-4)[Fuc(a1-3)]GlcNAc(b1-3)GalNAc
# Method in brief: as §1
# [10] = biological target: Fuc(a1-3)[Gal(b1-4)]GlcNAc(b1-6)GalNAc
# Method in brief: as §1
# [11] = biological target: Gal(a1-3)Gal(b1-3)GlcNAc(b1-2)Man(a1-3)[Gal(a1-3)Gal(b1-3)GlcNAc(b1-2)Man(a1-6)]Man(b1-4)GlcNAc(b1-4)GlcNAc
# Method in brief: as §1
# [12] = biological target: Gal(a1-3)Gal(b1-4)[Fuc(a1-3)]GlcNAc(b1-2)Man(a1-3)[Gal(a1-3)Gal(b1-4)[Fuc(a1-3)]GlcNAc(b1-2)Man(a1-6)]Man(b1-4)GlcNAc(b1-4)GlcNAc
# Method in brief: as §1
# [13] = biological target: Gal(b1-3)GlcNAc(b1-3)Gal(b1-3)GlcNAc
# Method in brief: as §1
# [14] = biological target: Gal(b1-3)[Fuc(a1-4)]GlcNAc(b1-3)Gal(b1-4)[Fuc(a1-3)]GlcNAc
# Method in brief: as §1
# [15] = biological target: Gal(b1-3)[Neu5Ac(a2-6)]GalNAc
# Method in brief: as §1
# [16] = biological target: Gal(b1-4)GalNAc(a1-3)[Fuc(a1-2)]Gal(b1-4)GlcNAc
# Method in brief: as §1
# [17] = biological target: Gal(b1-4)GlcNAc(b1-2)[Gal(b1-4)GlcNAc(b1-6)]Man(a1-6)[Gal(b1-4)GlcNAc(b1-2)Man(a1-3)]Man(b1-4)GlcNAc(b1-4)GlcNAc
# Method in brief: as §1
# [18] = biological target: Gal(b1-4)GlcNAc(b1-2)[Gal(b1-4)GlcNAc(b1-6)]Man(a1-6)[GlcNAc(b1-4)][Gal(b1-4)GlcNAc(b1-2)Man(a1-3)]Man(b1-4)GlcNAc(b1-4)GlcNAc
# Method in brief: as §1
# [19] = biological target: Gal(b1-4)GlcNAc(b1-3)Gal(b1-4)[Fuc(a1-3)GlcNAc(b1-6)]Gal(b1-4)Glc
# Method in brief: as §1
# [20] = biological target: Gal(b1-4)GlcNAc(b1-3)[Gal(b1-4)GlcNAc(b1-6)]Gal(b1-4)GlcNAc
# Method in brief: as §1
# [21] = biological target: Gal3S(b1-4)GlcNAc6S
# Method in brief: as §1
# [22] = biological target: Gal3S(b1-4)[Fuc(a1-3)]Glc
# Method in brief: as §1
# [23] = biological target: Gal3S(b1-4)[Fuc(a1-3)]Glc6S
# Method in brief: as §1
# [24] = biological target: Gal3S4S(b1-4)GlcNAc
# Method in brief: as §1
# [25] = biological target: Gal3S6S(b1-4)GlcNAc6S
# Method in brief: as §1
# [26] = biological target: GalNAc(b1-3)Gal(a1-4)Gal(b1-4)GlcNAc
# Method in brief: as §1
# [27] = biological target: Glc(a1-6)Glc(a1-6)Glc
# Method in brief: as §1
# [28] = biological target: GlcNAc(a1-4)Gal(b1-4)GlcNAc(b1-3)Gal(b1-4)[Fuc(a1-3)]GlcNAc(b1-3)Gal(b1-4)[Fuc(a1-3)]GlcNAc
# Method in brief: as §1
# [29] = biological target: GlcNAc(b1-2)[GlcNAc(b1-4)]Man(a1-3)[GlcNAc(b1-4)][GlcNAc(b1-2)Man(a1-6)]Man(b1-4)GlcNAc(b1-4)GlcNAc
# Method in brief: as §1
# [30] = biological target: GlcNAc(b1-2)[GlcNAc(b1-6)]Man(a1-6)[GlcNAc(b1-2)Man(a1-3)]Man(b1-4)GlcNAc(b1-4)GlcNAc
# Method in brief: as §1
# [31] = biological target: GlcNAc(b1-4)[GlcNAc(b1-6)]GalNAc
# Method in brief: as §1
# [32] = biological target: Neu5Ac(a2-3)Gal(b1-3)GlcNAc6S
# Method in brief: as §1
# [33] = biological target: Neu5Ac(a2-3)Gal(b1-4)GlcNAc(b1-3)Gal
# Method in brief: as §1
# [34] = biological target: Neu5Ac(a2-3)Gal(b1-4)GlcNAc(b1-6)[Neu5Ac(a2-3)Gal(b1-3)]GalNAc
# Method in brief: as §1
# [35] = biological target: Neu5Ac(a2-3)Gal(b1-4)[Fuc(a1-3)]GlcNAc(b1-3)GalNAc
# Method in brief: as §1
# [36] = biological target: Neu5Ac(a2-3)Gal(b1-4)[Fuc(a1-3)]GlcNAc(b1-6)[Gal(b1-3)]GalNAc
# Method in brief: as §1
# [37] = biological target: Neu5Ac(a2-3)[Neu5Ac(a2-6)]GalNAc
# Method in brief: as §1
# [38] = biological target: Neu5Ac(a2-6)Gal(b1-4)GlcNAc(b1-2)Man(a1-3)[GlcNAc(b1-2)Man(b1-4)GlcNAc(b1-2)Man(a1-6)]Man(b1-4)GlcNAc(b1-4)GlcNAc
# Method in brief: as §1
# [39] = biological target: Neu5Ac(a2-6)Gal(b1-4)GlcNAc(b1-3)Gal(b1-3)GlcNAc
# Method in brief: as §1
# [40] = biological target: Neu5Ac(a2-6)GalNAc
# Method in brief: as §1
# [41] = biological target: Neu5Ac(a2-8)Neu5Ac(a2-3)[GalNAc(b1-4)]Gal(b1-4)Glc
# Method in brief: as §1
# [42] = biological target: Neu5Ac(b2-6)GalNAc
# Method in brief: as §1
# [43] = biological target: Neu5Gc(a2-6)Gal(b1-4)GlcNAc
# Method in brief: as §1
binder,measurement,setting,value
B1,glycan array binding signal (z-score),[1],2.54
same,glycan array binding signal (z-score),[2],-0.247
same,glycan array binding signal (z-score),[3],-0.411
same,glycan array binding signal (z-score),[4],4.04
same,glycan array binding signal (z-score),[5],-0.374
same,glycan array binding signal (z-score),[6],-0.398
same,glycan array binding signal (z-score),[7],-0.345
same,glycan array binding signal (z-score),[8],5.4
same,glycan array binding signal (z-score),[9],4.86
same,glycan array binding signal (z-score),[10],5.07
same,glycan array binding signal (z-score),[11],2.69
same,glycan array binding signal (z-score),[12],4.4
same,glycan array binding signal (z-score),[13],0.929
same,glycan array binding signal (z-score),[14],-0.315
same,glycan array binding signal (z-score),[15],0.421
same,glycan array binding signal (z-score),[16],-0.14
same,glycan array binding signal (z-score),[17],1.21
same,glycan array binding signal (z-score),[18],-0.222
same,glycan array binding signal (z-score),[19],0.293
same,glycan array binding signal (z-score),[20],-0.269
same,glycan array binding signal (z-score),[21],-0.322
same,glycan array binding signal (z-score),[22],-0.301
same,glycan array binding signal (z-score),[23],6.54
same,glycan array binding signal (z-score),[24],-0.461
same,glycan array binding signal (z-score),[25],-0.379
same,glycan array binding signal (z-score),[26],-0.284
same,glycan array binding signal (z-score),[27],-0.33
same,glycan array binding signal (z-score),[28],3.72
same,glycan array binding signal (z-score),[29],-0.318
same,glycan array binding signal (z-score),[30],-0.257
same,glycan array binding signal (z-score),[31],-0.407
same,glycan array binding signal (z-score),[32],-0.165
same,glycan array binding signal (z-score),[33],-0.403
same,glycan array binding signal (z-score),[34],-0.097
same,glycan array binding signal (z-score),[35],2.77
same,glycan array binding signal (z-score),[36],5.03
same,glycan array binding signal (z-score),[37],-0.405
same,glycan array binding signal (z-score),[38],-0.293
same,glycan array binding signal (z-score),[39],-0.3
same,glycan array binding signal (z-score),[40],-0.404
same,glycan array binding signal (z-score),[41],-0.165
same,glycan array binding signal (z-score),[42],-0.413
same,glycan array binding signal (z-score),[43],-0.437

# Source: the supplement of paper PMC8728848
